Laboratory results taken from PubChem BioAssay (NCI).
Where “and” joins values, the source holds several entries; their conditions need not be identical. Identical values can stand only once. This is part of a sample that, as a whole, favours compounds with a hit. Of some 83,000 tested, about 20% had one in any assay.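 Each cell line was grown in a 96-well plate and treated with one concentration of compound for 48 hours. Values below 10 were considered active.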 Calls of active or inactive are those of the source.

The compounds below were run on MDA-MB-468 breast (assay: NCI-60 one-dose screen, 48 h (100 = growth as untreated, 0 = no growth, -100 = all killed)). Details: 10 µM unless noted.

| Structure (SMILES) | growth |
| --- | --- |
| O=C(OCc1ccc2c(Br)cc(Br)c(O)c2n1)N1CCN(C(=O)c2cc3ccccc3[nH]2)CC1 | 21.9% (inactive) |
| O=C(CI)NC1Oc2ccccc2-c2oc(=O)c(-c3ccccc3)cc21 (stereo not given) | -42.3% (active) |
| CC[C@H](Nc1nc(N)nc(C)c1C#N)c1nc2cccc(NCc3ccc(C(=O)NO)cc3)c2c(=O)n1-c1ccccc1 | 3.26% (active) |
| C/C=C1\SC(=S)NC1=O | 114% (inactive) |
| CCCCn1c(Cc2ccc(OC)cc2)nc2cc(OC)c(OC)cc2c1=O | 46.7% (inactive) |
| C[C@@H](Nc1cc(F)cc(F)c1)c1cc(C(=O)N(C)C)cc2c(=O)cc(N3CCOCC3)oc12 | 12.6% (inactive) |
| CCC(C)C1NC(=O)C(CCCCN)NC(=O)C(CCCCN)NC(=O)C(CC(C)C)NC(=O)C(CCCCN)NC(=O)C(C(C)CC)NC(=O)C(C(C)C)NC(=O)C(C(C)CC)NC(=O)C(CCCCN)NC(=O)C(CCCCN)NC(=O)C(C)NC(=O)C(CCCCN)NC(=O)C(CC(C)C)NC1=O (stereo not given) | 1.45% (active) |
| COc1ccc(-c2nnc(COc3ccc(NC(=O)Nc4cc(C(F)(F)F)cc(C(F)(F)F)c4)cc3F)o2)cc1 | -9.21% (active) |
| C#CCOc1ccc(/C=N/Nc2nc(-c3cc4cc(Br)cc(Br)c4oc3=O)cs2)cc1 | 106% (inactive) |
| CCCCC(CC)CN=C(N)NC(N)=NCCCCCCN=C(N)NC(N)=NCC(CC)CCCC (stereo not given) | -85.7% (active) |
| CN(C)c1ccc(-c2nc(-c3ccccc3)c(-c3ccccc3)[nH]2)cc1 | 114% (inactive) |
| [2H]c1nc(Nc2ncc(F)c(-c3cc(F)c4nc(C)n(C(C)C)c4c3)n2)c([2H])c([2H])c1CN1CCN(C([2H])([2H])C([2H])([2H])[2H])CC1 | 103% (inactive) |
| COc1ccc2cc(/C=C3\N=C(c4cc(OC)c(OC)c(OC)c4)OC3=O)c(OC)nc2c1 | 108% (inactive) |
| NNCCc1ccc(NC(=O)CCCc2ccc(C(=O)Nc3ccccc3N)cc2)cc1 | 72.9% (inactive) |
| CC/C=C\C[C@H]1C/C=C2/C(=O)C=C[C@H]2C/C=C\CCCC(=O)O1 | 31.7% (inactive) |
| Fc1ccc(-c2ccnc3nc(-c4ccncc4)nn23)cc1 | 111% (inactive) |
| Cc1ccc(-c2cc(-c3ccc(C)cc3)nc(NCCNc3ccnc4cc(Cl)ccc34)n2)cc1 | -93.2% (active) |
| CC(C)(C)n1cc(-c2ccnc(NCCCNS(=O)(=O)c3ccc(Br)cc3)c2)c(-c2cccc(O)c2)n1 | 3.51% (active) |
| COC(=O)[C@@H](OC)[C@@H]1Cc2cc3cc(OC4CC(OC5CC(O)C(O)C(C)O5)C(O)C(C)O4)c(C)c(O)c3c(O)c2C(=O)[C@H]1OC1CC(OC2CC(OC3CC(C)(O)C(O)C(C)O3)C(O)C(C)O2)C(O)C(C)O1 (stereo not given in full) | -45.6% (active) |
| CC1OC(O[C@@H]2[C@H](O)C(CO)OC(O[C@H]3COC(O[C@H]4CC[C@]5(C)[C@H]6CC[C@]78OC[C@@]9(CC[C@](C)(C=O)C[C@H]97)C(=O)C[C@@]8(C)[C@]6(C)CC[C@H]5C4(C)C)[C@@H](O)[C@@H]3O)[C@H]2OC2OC[C@@H](O)[C@@H](O)[C@@H]2O)[C@@H](O)[C@@H](O)[C@H]1O (stereo not given in full) | 104% (inactive) |

| Structure (SMILES) | growth |
| --- | --- |
| NC(=O)c1c(NC(=O)c2ccc(F)cc2F)sc2c1CCC(=O)C2 | 81.7% (inactive) |
| CC(C(=O)O)n1cc(C#N)c(=O)[nH]c1=O (stereo not given) | 103% (inactive) and 107% (inactive) |
| COc1ccc(-c2nc(/C=N/Nc3cc(C)nc4ccc(Cl)cc34)c(C)o2)cc1 | -73.7% (active) |
| COc1ccccc1/C=C/C1=C(C)CCC(c2ccccc2OC)C1C (stereo not given) | 29.7% (inactive) |
| Nc1ccc(Oc2ccccc2)c(Cl)c1 | 92.1% (inactive) |
| Cc1ccc([N+](=O)[O-])c(C)n1 | 112% (inactive) |
| COc1ccc(N(C)c2ncnc3occ(C)c23)cc1 | 30.2% (inactive) |
| CS(=O)(=O)Nc1cc(-c2ccc3ncc(C#N)c(NCc4ccccc4)c3c2)cnc1Cl | -53.9% (active) |
| COC(=O)/C=C/c1cc(OC)c2c(c1)[C@@H](C(=O)OC)[C@H](c1ccc(OC)c(OC)c1)O2 | 50.9% (inactive) |
| COc1ccc(NC2=NC(C)(CO)CS2)cc1 (stereo not given) | 108% (inactive) |
| COC1CCC(N2C(=O)CNc3ncc(-c4ccc(C(C)(C)O)nc4)nc32)CC1 (stereo not given) | -25.2% (active) |
| N#CSCC1CC(O)(c2ccccc2)C(c2ccccc2)C(c2ccc(F)cc2)O1 (stereo not given) | -13.4% (active) |
| N#C/C(=C\c1cccc2cnccc12)N1N=NC2C=CC=CC21 (stereo not given) | 32.9% (inactive) |
| CCOC(=O)c1cc(C(=O)c2ccc(Cl)cc2)n2ccc(-c3cc[n+](CC(=O)c4ccc(OC)cc4)cc3)cc12 | 70.7% (inactive) |
| CC(=O)Nc1sc2c(c1-c1nc3ccccc3s1)CNC2 | -3.09% (active) |
| COc1ccc(/C=N/NC(=O)c2ccc(S(C)(=O)=O)cc2)cc1OC | 100% (inactive) |
| NC(=O)NC(=O)c1ccc(Cl)cc1 | 117% (inactive) |
| Cc1c(O)c(=O)ccn1-c1nc2ccccc2s1 | 103% (inactive) |
| O=C(Nc1ccccc1)Oc1c(Cl)c(Cl)c(Cl)c(Cl)c1Cl | 116% (inactive) and 98.8% (inactive) |
| COc1cc2c3c(n(C4CCNCC4)c(=O)c2cc1OC)-c1cc2c(cc1C3=O)OCO2 | -81% (active) |
